What all share (assay): DAPPL (digital affinity profiling via proximity ligation, sequencing); 10 mM Tris-HCl pH 7.5, 50 mM NaCl, 1 mM DTT, 4% glycerol, room temperature, 30 min; GST-TFs on glutathione beads, 16-mer random dsDNA library, 0.1% formaldehyde crosslink after washing; high values mean tight binding
Test [1] deals with T1, FLI1 (Homo sapiens, UniProt Q01543 1-452).
T1 sequence: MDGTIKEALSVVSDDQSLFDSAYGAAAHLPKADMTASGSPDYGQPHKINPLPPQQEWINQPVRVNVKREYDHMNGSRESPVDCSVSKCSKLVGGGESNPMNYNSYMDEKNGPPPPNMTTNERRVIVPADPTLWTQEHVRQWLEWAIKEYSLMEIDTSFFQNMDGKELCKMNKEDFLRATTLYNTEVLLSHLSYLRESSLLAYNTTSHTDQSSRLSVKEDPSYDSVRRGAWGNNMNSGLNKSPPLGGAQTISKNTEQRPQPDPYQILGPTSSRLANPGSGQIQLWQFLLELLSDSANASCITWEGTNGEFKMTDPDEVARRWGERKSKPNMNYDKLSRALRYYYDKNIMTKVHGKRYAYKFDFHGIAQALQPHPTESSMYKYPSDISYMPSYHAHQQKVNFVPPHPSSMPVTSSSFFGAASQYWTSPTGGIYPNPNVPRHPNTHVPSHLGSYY
The conditions noted are these: protein: recombinant; tags: N-terminal GST; dsDNA, one strand shown. A digest of the protocol:
(§1)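 Sequencing on an Illumina NextSeq500 followed washing, crosslinking with 0.1% formaldehyde, proximity ligation (BsaI/T4 ligase, 1 h, 37 °C) and PCR amplification of pools that had been incubated for 30 min at room temperature with 200 nmole of a random double-stranded 16-mer DNA library in Tris/NaCl/DTT/glycerol buffer. Each pool held DNA-barcoded human transcription factors, expressed in yeast as GST fusions and captured on glutathione beads, plus a tag-only sample. Binding signal is a hexamer's read frequency for a factor divided by its frequency in the tag-only sample.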

In test [2] the target is T2, ELK1 (Homo sapiens, UniProt P19419 1-428).
T2 sequence: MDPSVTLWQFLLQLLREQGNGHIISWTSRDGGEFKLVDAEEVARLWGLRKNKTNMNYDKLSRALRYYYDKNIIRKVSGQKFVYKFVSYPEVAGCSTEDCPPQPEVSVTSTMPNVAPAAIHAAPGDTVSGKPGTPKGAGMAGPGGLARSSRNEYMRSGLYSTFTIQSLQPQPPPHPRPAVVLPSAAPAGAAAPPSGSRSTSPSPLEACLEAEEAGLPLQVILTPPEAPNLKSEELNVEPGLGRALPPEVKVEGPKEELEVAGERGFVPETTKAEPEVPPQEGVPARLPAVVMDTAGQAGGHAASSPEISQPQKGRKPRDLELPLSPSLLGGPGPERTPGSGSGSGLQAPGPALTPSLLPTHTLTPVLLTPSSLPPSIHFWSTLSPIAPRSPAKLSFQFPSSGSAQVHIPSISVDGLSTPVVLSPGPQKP
The conditions noted are these: protein: recombinant; tags: N-terminal GST; dsDNA, one strand shown. The gist of the method: as §1

For test [3], the target named is T3, GABPA (Homo sapiens, UniProt Q06546 1-454).
T3 sequence: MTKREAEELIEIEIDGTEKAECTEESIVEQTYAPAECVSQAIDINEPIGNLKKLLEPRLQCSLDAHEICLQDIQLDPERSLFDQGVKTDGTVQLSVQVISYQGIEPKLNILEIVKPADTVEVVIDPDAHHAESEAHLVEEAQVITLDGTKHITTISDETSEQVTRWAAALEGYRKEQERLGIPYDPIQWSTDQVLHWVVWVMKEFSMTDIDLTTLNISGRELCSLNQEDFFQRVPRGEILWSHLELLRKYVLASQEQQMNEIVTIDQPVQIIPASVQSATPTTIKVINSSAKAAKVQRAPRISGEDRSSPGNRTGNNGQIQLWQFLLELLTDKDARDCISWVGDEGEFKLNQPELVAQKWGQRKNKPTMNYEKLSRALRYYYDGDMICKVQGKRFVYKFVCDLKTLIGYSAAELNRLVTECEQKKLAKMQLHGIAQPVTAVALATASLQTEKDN
The note with it: protein: recombinant; tags: N-terminal GST; dsDNA, one strand shown. The gist of the method: as §1

Test [4] has as its target T4, ERG (Homo sapiens, UniProt P11308 1-479).
T4 sequence: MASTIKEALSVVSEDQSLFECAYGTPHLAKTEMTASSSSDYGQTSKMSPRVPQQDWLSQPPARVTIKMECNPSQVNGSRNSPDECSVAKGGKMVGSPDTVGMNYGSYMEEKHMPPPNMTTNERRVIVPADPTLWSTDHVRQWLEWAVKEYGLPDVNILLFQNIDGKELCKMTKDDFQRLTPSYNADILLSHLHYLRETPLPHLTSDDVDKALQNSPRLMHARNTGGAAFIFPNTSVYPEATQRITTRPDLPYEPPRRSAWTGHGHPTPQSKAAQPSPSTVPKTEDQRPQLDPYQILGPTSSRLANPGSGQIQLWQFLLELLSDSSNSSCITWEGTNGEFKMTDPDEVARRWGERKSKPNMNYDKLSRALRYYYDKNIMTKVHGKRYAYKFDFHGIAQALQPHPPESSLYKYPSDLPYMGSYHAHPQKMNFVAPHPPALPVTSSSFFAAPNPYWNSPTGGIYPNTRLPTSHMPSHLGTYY
The conditions noted are these: protein: recombinant; tags: N-terminal GST; dsDNA, one strand shown. A digest of the protocol:
as §1

Test [5] concerns the target ELF1 (Homo sapiens, UniProt P32519 1-619). The note with it: protein: recombinant; tags: N-terminal GST; dsDNA, one strand shown. The gist of the method:
as §1

Test [6] deals with T5, EHF (Homo sapiens, UniProt Q9NZC4 1-300).
T5 sequence: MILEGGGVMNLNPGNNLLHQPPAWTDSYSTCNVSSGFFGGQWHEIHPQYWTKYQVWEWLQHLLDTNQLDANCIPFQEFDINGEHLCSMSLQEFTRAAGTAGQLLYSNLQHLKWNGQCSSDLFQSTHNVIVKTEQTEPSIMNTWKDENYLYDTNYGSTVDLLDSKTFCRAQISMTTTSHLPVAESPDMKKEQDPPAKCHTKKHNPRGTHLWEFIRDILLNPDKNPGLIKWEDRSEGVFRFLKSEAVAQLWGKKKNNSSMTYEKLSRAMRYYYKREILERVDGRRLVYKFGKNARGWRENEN
The conditions noted are these: protein: recombinant; tags: N-terminal GST; dsDNA, one strand shown. The gist of the method:
as §1

Test [7] addresses SPI1 (Homo sapiens, UniProt P17947 1-270). The conditions noted are these: protein: recombinant; tags: N-terminal GST; dsDNA, one strand shown. A digest of the protocol:
as §1

Test [8] addresses SPIB (Homo sapiens, UniProt Q01892 1-262). The note with it: protein: recombinant; tags: N-terminal GST; dsDNA, one strand shown. A digest of the protocol:
as §1

Test [9] concerns the target T6, ELK3 (Homo sapiens, UniProt P41970 1-407).
T6 sequence: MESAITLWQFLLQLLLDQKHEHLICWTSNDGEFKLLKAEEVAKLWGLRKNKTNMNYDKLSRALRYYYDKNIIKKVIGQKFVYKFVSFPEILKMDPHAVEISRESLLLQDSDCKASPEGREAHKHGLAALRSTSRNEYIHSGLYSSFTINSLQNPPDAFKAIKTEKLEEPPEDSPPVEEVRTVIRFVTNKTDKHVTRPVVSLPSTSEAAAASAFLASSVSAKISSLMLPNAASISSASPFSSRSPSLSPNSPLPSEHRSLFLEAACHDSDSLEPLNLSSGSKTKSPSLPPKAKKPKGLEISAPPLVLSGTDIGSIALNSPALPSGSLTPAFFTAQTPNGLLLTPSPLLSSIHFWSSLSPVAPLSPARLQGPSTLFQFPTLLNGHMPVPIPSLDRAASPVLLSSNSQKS
The conditions noted are these: protein: recombinant; tags: N-terminal GST; dsDNA, one strand shown. A digest of the protocol:
as §1

The target in test [10] is T7, FEV (Homo sapiens, UniProt Q99581 1-238).
T7 sequence: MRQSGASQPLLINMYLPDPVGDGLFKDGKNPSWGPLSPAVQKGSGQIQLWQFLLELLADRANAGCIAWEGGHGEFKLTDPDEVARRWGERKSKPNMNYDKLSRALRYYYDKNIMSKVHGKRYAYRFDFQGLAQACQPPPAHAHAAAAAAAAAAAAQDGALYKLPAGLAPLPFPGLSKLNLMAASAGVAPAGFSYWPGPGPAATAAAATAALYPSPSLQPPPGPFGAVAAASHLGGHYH
The note with it: protein: recombinant; tags: N-terminal GST; dsDNA, one strand shown. The gist of the method:
as §1

Test [11] has as its target ETV5 (Homo sapiens, UniProt P41161 1-510). The conditions noted are these: protein: recombinant; tags: N-terminal GST; dsDNA, one strand shown. The gist of the method: as §1
Test [12] concerns the target HSF1 (Homo sapiens, UniProt Q00613 1-529). The note with it: protein: recombinant; tags: N-terminal GST; chain copies: 3; dsDNA, one strand shown. The gist of the method:
as §1

Test [13] deals with T8, SPIC (Homo sapiens, UniProt Q8N5J4 1-248).
T8 sequence: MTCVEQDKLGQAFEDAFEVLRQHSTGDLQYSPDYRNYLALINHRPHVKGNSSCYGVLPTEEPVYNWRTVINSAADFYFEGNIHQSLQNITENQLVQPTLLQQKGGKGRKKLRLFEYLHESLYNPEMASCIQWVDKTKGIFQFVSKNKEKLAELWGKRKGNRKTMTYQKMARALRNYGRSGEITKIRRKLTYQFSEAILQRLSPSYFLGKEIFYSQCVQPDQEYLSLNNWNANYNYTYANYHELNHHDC
The conditions noted are these: protein: recombinant; tags: N-terminal GST; dsDNA, one strand shown. The gist of the method:
as §1

For test [14], the target named is ELF4 (Homo sapiens, UniProt Q99607 1-663). The conditions noted are these: protein: recombinant; tags: N-terminal GST; dsDNA, one strand shown. A digest of the protocol:
as §1

For test [15], the target named is T9, ELK4 (Homo sapiens, UniProt P28324-2 1-405).
T9 sequence: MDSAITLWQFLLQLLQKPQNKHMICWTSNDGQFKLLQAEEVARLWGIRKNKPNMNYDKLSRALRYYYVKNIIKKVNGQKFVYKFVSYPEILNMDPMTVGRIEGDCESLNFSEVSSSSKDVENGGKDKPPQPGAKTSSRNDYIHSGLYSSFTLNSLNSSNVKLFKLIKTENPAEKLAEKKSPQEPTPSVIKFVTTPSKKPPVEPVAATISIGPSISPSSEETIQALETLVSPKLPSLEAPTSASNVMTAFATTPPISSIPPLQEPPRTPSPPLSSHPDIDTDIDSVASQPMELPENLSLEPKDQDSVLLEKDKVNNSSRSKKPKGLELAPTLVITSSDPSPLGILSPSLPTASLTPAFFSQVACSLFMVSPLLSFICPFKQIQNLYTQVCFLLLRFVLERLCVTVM
The note with it: protein: recombinant; tags: N-terminal GST; dsDNA, one strand shown. The gist of the method: as §1

Test [16] has as its target T10, ETV2 (Homo sapiens, UniProt O00321 1-342).
T10 sequence: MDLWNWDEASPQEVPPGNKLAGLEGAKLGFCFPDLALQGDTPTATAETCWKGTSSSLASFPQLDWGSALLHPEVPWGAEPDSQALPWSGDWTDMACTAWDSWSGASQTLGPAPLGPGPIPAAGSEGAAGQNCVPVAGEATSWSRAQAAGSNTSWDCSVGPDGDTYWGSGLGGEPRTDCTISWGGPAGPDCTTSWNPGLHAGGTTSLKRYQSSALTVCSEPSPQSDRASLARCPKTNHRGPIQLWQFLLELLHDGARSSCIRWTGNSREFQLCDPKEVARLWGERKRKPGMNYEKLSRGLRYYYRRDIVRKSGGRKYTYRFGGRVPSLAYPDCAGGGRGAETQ
The conditions noted are these: protein: recombinant; tags: N-terminal GST; dsDNA, one strand shown. A digest of the protocol:
as §1

For test [17], the target named is T11, ELF3 (Homo sapiens, UniProt P78545 1-371).
T11 sequence: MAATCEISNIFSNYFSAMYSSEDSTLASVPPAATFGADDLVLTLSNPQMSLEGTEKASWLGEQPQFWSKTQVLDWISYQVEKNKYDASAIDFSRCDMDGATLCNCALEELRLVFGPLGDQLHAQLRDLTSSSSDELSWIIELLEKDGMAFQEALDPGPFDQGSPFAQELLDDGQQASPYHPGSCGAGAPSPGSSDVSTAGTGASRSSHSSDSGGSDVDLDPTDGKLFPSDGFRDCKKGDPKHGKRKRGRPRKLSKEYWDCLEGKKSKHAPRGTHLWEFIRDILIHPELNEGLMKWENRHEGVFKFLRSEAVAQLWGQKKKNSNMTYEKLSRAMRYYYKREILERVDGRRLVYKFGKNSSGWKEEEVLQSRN
The note with it: protein: recombinant; tags: N-terminal GST; dsDNA, one strand shown. The gist of the method:
as §1

In test [18] the target is ETV1 (Homo sapiens, UniProt P50549 1-477). The note with it: protein: recombinant; tags: N-terminal GST; dsDNA, one strand shown. The gist of the method:
as §1

SPIB, sequence (Q01892 whole entry): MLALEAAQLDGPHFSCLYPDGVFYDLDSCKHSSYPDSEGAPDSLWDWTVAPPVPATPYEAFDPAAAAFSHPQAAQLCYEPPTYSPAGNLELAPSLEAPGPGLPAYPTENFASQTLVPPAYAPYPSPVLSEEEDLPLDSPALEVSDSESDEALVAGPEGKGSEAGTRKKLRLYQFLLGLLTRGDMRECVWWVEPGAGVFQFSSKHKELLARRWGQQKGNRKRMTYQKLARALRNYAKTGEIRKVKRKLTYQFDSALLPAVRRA
ETV1, sequence (P50549 whole entry): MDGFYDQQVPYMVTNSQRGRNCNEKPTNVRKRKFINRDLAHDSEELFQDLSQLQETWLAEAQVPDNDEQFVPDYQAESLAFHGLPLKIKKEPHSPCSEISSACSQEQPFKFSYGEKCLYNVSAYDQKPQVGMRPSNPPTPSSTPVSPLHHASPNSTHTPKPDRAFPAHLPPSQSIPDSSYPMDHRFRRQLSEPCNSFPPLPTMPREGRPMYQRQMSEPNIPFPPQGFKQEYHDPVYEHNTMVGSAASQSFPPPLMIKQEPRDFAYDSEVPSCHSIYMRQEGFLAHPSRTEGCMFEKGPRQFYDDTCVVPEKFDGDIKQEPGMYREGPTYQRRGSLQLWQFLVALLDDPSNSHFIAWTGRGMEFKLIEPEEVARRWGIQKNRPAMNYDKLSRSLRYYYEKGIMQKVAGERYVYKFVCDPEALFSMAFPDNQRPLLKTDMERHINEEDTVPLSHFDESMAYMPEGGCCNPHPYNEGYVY
ELF1, sequence (P32519 whole entry): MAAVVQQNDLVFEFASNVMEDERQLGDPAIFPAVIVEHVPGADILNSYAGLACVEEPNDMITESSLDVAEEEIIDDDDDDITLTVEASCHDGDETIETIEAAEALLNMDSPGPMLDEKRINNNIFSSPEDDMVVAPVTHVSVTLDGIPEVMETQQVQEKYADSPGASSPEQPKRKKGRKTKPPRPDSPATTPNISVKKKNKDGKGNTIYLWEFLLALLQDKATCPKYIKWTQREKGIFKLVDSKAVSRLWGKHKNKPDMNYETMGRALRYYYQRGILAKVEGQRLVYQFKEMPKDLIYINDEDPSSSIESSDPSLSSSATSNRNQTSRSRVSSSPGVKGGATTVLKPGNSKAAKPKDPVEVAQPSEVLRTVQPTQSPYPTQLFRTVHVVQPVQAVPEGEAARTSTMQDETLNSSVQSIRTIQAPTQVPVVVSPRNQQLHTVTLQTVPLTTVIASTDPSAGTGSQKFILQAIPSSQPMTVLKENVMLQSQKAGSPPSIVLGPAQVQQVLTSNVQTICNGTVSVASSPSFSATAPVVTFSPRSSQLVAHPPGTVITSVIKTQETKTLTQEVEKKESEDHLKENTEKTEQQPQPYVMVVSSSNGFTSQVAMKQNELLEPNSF
ELF4, sequence (Q99607 whole entry): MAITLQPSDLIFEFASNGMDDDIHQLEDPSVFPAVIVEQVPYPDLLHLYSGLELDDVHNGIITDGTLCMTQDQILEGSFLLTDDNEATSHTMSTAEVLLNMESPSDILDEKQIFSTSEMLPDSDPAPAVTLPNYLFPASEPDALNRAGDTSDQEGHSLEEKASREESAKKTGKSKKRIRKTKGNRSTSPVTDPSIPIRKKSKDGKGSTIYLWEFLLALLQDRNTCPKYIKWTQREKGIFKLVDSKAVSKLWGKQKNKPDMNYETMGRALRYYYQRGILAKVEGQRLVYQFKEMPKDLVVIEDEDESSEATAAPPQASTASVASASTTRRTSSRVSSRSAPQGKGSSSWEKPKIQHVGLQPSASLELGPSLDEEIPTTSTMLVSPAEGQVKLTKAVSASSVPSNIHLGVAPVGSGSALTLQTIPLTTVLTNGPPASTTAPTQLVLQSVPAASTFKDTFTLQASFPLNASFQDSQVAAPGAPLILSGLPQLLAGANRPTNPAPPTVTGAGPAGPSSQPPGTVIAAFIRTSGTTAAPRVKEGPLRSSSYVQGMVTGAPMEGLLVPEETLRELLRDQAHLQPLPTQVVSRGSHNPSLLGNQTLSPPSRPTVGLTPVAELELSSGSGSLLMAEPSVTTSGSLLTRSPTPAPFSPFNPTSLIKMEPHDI
ETV5, sequence (P41161 whole entry): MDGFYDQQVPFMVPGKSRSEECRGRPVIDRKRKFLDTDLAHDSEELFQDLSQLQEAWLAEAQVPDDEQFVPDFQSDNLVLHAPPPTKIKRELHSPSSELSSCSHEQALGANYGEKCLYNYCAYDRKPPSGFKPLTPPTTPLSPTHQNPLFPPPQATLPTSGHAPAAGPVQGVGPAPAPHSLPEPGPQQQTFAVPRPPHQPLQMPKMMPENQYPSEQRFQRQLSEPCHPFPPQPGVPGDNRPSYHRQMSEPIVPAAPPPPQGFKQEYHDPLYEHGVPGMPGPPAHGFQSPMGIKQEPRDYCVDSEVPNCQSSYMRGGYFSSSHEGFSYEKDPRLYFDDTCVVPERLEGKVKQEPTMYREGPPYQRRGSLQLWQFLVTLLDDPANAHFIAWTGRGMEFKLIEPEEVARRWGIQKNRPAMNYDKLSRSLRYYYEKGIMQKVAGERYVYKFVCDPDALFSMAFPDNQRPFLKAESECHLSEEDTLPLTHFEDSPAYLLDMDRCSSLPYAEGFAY
HSF1, sequence (Q00613 whole entry): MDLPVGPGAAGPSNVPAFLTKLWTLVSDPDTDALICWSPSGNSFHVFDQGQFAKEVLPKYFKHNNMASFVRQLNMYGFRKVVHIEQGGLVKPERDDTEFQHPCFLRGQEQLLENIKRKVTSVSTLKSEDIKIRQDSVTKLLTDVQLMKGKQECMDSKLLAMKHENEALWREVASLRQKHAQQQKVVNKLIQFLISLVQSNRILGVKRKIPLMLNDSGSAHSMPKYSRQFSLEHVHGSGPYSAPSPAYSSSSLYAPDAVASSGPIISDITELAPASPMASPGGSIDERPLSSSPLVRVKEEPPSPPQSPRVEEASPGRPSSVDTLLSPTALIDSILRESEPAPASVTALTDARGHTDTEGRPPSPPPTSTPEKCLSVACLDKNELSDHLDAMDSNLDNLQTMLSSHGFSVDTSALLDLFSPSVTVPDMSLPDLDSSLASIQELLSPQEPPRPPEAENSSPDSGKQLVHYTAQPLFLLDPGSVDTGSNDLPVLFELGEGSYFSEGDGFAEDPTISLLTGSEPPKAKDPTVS

Turning to CGACCC, the binding signal in [1] was 1.42 fold enrichment (6-mer frequency, TF over GST control); in [2], 1.46 fold enrichment (6-mer frequency, TF over GST control); in test [3] it was 1.44 fold enrichment (6-mer frequency, TF over GST control); in test [4], 1.22 fold enrichment (6-mer frequency, TF over GST control); in test [5], 1.26 fold enrichment (6-mer frequency, TF over GST control); in test [6], 1.29 fold enrichment (6-mer frequency, TF over GST control). In addition, the binding signal in test [7] was 1.23 fold enrichment (6-mer frequency, TF over GST control); in test [8], 1.21 fold enrichment (6-mer frequency, TF over GST control); in test [9], 1.37 fold enrichment (6-mer frequency, TF over GST control); in test [10] it was 1.17 fold enrichment (6-mer frequency, TF over GST control); in [11], 1.3 fold enrichment (6-mer frequency, TF over GST control); in [12] it was 1.03 fold enrichment (6-mer frequency, TF over GST control). Further, the binding signal is 1.23 fold enrichment (6-mer frequency, TF over GST control) in test [13]; 1.31 fold enrichment (6-mer frequency, TF over GST control) in [14]; 1.17 fold enrichment (6-mer frequency, TF over GST control) in test [15]; 1.39 fold enrichment (6-mer frequency, TF over GST control) in test [16]; 1.2 fold enrichment (6-mer frequency, TF over GST control) in test [17]; 1.23 fold enrichment (6-mer frequency, TF over GST control) in test [18].
